In PubChem BioAssay (NCATS):
Several values for one entry are separate records, joined by “and”; a condition that tells them apart may be missing. Identical values can stand only once. Inconclusive results are not listed. Activity calls are given as the source filed them. Unless noted, calls come from the whole dose curve; as a rule, active = well fitted curve in the direction sought with a large enough effect; inconclusive = small, poorly fitted or top-dose-only effect, or another doubt; inactive = no such curve, though single readings can be large; an effect the other way counts as inactive or inconclusive.

What was measured:
[1] = biological target: Cellular tumor antigen p53 (Homo sapiens) (UniProt P04637); test: Primary qHTS for small molecule compounds that upregulate eGFP-tagged delta133p53alpha (in N-terminal) cells. (AID 2060322); settings: NCI-H358 eGFP-delta133p53alpha fluorescence, 24 h; activation: hits give high values;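 note: cells pre-induced with doxycycline then dosed without doxycycline; series mostly up to about 56 µM; 0% = DMSO vehicle and 100% = reference activator; nearly all actives have a fitted effect of over 75% in size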
Summary of the method: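 NCI-H358 cells pre-induced 24 h with 10 ng/ml doxycycline for eGFP-delta133p53alpha, plated dox-free and exposed 24 h at 37C to titrated compounds. Fixed, Hoechst-stained; gated GFP peak intensity by laser scanning cytometry, normalized to DMSO (0%) and 57.5 uM 5-azacytidine (100%).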

[2] = biological target: Cellular tumor antigen p53 (Homo sapiens) (UniProt P04637); test: Primary qHTS for small molecule compounds that upregulate eGFP-tagged delta133p53alpha (in C-terminal) cells. (AID 2060324); note: potency is the fitted concentration of half-maximal effect
Summary of the method: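 Readout: filtered GFP peak intensity of gated cells (laser scanning cytometer), normalized plate-wise to intraplate controls, DMSO wells = 0% activity. Cells: NCI-H358 D133p53a-eGFP, dox 100 ng/ml 24 h beforehand, then compound 24 h, 37 °C.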

[3] = biological target: Aldehyde dehydrogenase, mitochondrial (Homo sapiens) (UniProt P05091); test: qHTS for Inhibitors of the Aldehyde Dehydrogenase Family (ALDH2) Validation screens (AID 2061302; active = well fitted inhibition curve with a large enough effect; title and protocol of this record describe different tests;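 note: plate controls were DMSO vehicle for no effect and maximal DPI positive control response for full effect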)
[4] = biological target: Retinaldehyde dehydrogenase 3 (Homo sapiens) (UniProt P47895); test: qHTS for Inhibitors of the Aldehyde Dehydrogenase Family (ALDH1A3) Validation screen (AID 2061312); note: % is set by controls: 0 for no effect and ±100 for the full control effect; nearly all actives have a fitted effect of over 45% in size
[5] = qHTS for Inhibitors of the Aldehyde Dehydrogenase Family (ALDH1A2, ALDH1A3, ALDH2, ALDH3A1) (AID 2061307); note: % is set by controls: 0 for no effect and ±100 for the full control effect; nearly all actives have a fitted effect of over 50% in size
[6] = biological target: Retinaldehyde dehydrogenase 3 (Homo sapiens) (UniProt P47895); test: qHTS for Inhibitors of the Aldehyde Dehydrogenase Family (ALDH1A3) Confirmatory screens (AID 2061311); note: potency is the fitted concentration of half-maximal effect; nearly all actives have a fitted effect of over 60% in size
[7] = BET inhibitor-based combinations targeting novel dependencies in MECOM-rearranged (r) AML: SET-2 cell line (AID 2202231); settings: SET-2 AML cells viability, CellTiter-Glo luminescence, 48 h; viability: hits give low values, series mostly up to about 46 µM;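 note: plate controls were DMSO treated cells for no effect and wells without cells for full effect; nearly all actives have a fitted effect of over 35% in size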
Summary of the method: (§1)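 Here, 11-point titrations of each agent were applied to 500 seeded cells and incubated 48 hr; CellTiter-Glo signal, scaled against DMSO and empty wells, was integrated as AUC, then Z-scored within the individual line.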

[8] = BET inhibitor-based combinations targeting novel dependencies in MECOM-rearranged (r) AML: OCI-AML3 cell line (AID 2202232); settings: Potency: OCI-AML3 viability;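 note: series mostly up to about 46 µM; plate controls were DMSO vehicle wells for no effect and wells without cells for full effect; nearly all actives have a fitted effect of over 35% in size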
Summary of the method: as §1

[9] = BET inhibitor-based combinations targeting novel dependencies in MECOM-rearranged (r) AML: MV-4-11 cell line (AID 2202233); note: nearly all actives have a fitted effect of over 45% in size
Summary of the method: (§2)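 Normalized to DMSO and empty-well controls, the luminescence data from CellTiter-Glo after 48 hr drug exposure were fitted across 11 concentrations. Reported metrics are area under the dose-response curve and its Z-transformed form.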

[10] = BET inhibitor-based combinations targeting novel dependencies in MECOM-rearranged (r) AML: HNT-34 cell line (AID 2202234);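 note: plate controls were vehicle wells for no effect and cell-free wells for full effect; nearly all actives have a fitted effect of over 35% in size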
Summary of the method: as §2

[11] = BET inhibitor-based combinations targeting novel dependencies in MECOM-rearranged (r) AML: UCSD-AML1 cell line (AID 2202235);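 note: series mostly up to about 46 µM; plate controls were DMSO vehicle wells for no effect and blank wells for full effect; nearly all actives have a fitted effect of over 40% in size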
Summary of the method: as §2

[12] = BET inhibitor-based combinations targeting novel dependencies in MECOM-rearranged (r) AML: AML-191 cell line (AID 2202236;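 note: plate controls were vehicle wells for no effect and wells without cells for full effect; nearly all actives have a fitted effect of over 35% in size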)
Summary of the method: as §1

[13] = BET inhibitor-based combinations targeting novel dependencies in MECOM-rearranged (r) AML: AML-194 cell line (AID 2202237;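 note: plate controls were vehicle wells for no effect and wells without cells for full effect; nearly all actives have a fitted effect of over 40% in size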)
Summary of the method: as §1

Cellular tumor antigen p53 (Homo sapiens), sequence (P04637 whole entry, looked up): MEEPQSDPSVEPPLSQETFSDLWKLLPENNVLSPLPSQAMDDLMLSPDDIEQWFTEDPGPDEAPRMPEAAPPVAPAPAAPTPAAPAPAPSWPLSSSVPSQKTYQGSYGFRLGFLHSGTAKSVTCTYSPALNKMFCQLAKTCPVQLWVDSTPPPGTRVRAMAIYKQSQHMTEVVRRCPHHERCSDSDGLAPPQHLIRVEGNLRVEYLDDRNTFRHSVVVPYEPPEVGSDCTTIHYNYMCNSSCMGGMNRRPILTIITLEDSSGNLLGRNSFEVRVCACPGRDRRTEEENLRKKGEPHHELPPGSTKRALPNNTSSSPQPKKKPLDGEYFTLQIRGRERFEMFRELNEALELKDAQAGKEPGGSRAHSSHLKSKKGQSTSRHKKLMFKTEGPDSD

C[C@]12CCC3C(CC[C@H]4C[C@H](O)CC[C@]34C)C1CC[C@@H]2C(=O)CO (some centres undefined)
inactive: activation [1] -8.4% | Potency [2] | Potency [3] | Potency [4]

CN1C2CCC1CC(OC(=O)c1cc(Cl)cc(Cl)c1)C2 (centres undefined)
inactive: activation [1] -57.3% | Potency [2] | Potency [3] | Potency [4]

CC(=O)[C@H]1CC[C@H]2[C@@H]3CC[C@H]4C[C@H](O)CC[C@]4(C)[C@H]3C(=O)C[C@]12C
inactive: activation [1] -36.8% and -33% | Potency [2] | Potency [3] | Potency [4]

NC(CCCCCP(=O)(O)O)C(=O)O (centres undefined)
inactive: activation [1] -10.2% | Potency [2] | Potency [3] | Potency [4]

CCCN1CCC[C@@H]2Cc3[nH]ncc3C[C@H]21
inactive: activation [1] -5.86% and -11.2% and 2.09% | Potency [2] | Potency [3] | Potency [4]

O=C(CCCN1CCC2(CC1)C(=O)NCN2c1ccccc1)c1ccc(F)cc1
inactive: activation [1] -10.7% and -39.7% | Potency [2] | Potency [3] | Potency [4]

CN1CCc2cccc(Cl)c2CC1
inactive: activation [1] -13.1% | Potency [2] | Potency [3] | Potency [4]

CC(C)(C)NCC(O)c1ccccc1Cl (centres undefined)
inactive: activation [1] 26.8% and -4.18% | Potency [2] | Potency [3] | Potency [4]

CCCN(CCC)CCc1ccc(O)c(O)c1
inactive: activation [1] -0.248% | Potency [2] | Potency [3] | Potency [4]

CC(=O)[C@H]1CC[C@H]2[C@@H]3CC[C@H]4C[C@](C)(O)CC[C@]4(C)[C@H]3CC[C@]12C
inactive: activation [1] -8.47% and -37.3% | Potency [2] | Potency [3] | Potency [4]

Nc1ccc(CCN2CCN(c3cccc(C(F)(F)F)c3)CC2)cc1
inactive: activation [1] -62.8% | Potency [2] | Potency [3] | Potency [4]

CC(N)c1cccc(Cl)c1Cl (centres undefined)
inactive: activation [1] -35.4% | Potency [2] | Potency [3] | Potency [4]

c1ccc(C2(c3ccccc3)CC2C2=NCCN2)cc1 (centres undefined)
inactive: activation [1] -13.2% | Potency [2] | Potency [3] | Potency [4]

CC(=O)NBr
inactive: activation [1] -8.24% | Potency [2] | Potency [3] | Potency [4]

CC(=O)OCC1=C(C(=O)O)N2C(=O)[C@@H](NC(=O)CCC[C@@H](N)C(=O)O)[C@H]2SC1
inactive: activation [1] 20.4% | Potency [2] | Potency [3] | Potency [4]

c1ccc2c(c1)OCC(C1=NCCN1)O2 (centres undefined)
inactive: activation [1] -26.9% | Potency [3] | Potency [4]
active: Potency [2] 30.1 µM

c1ccc(C2CC2)c(OCC2=NCCN2)c1
inactive: activation [1] 9.21% and -4.03% | Potency [2] | Potency [3] | Potency [4]

CCNC(=O)[C@H]1O[C@@H](n2cnc3c(N)ncnc32)[C@H](O)[C@@H]1O
inactive: activation [1] 1.33% | Potency [2] | Potency [3] | Potency [4]

N[C@@]1(C(=O)O)CC[C@@H](C(=O)O)C1
inactive: activation [1] 21.8% | Potency [2] | Potency [3] | Potency [4]

CCCCCN(C)CCC(O)(P(=O)(O)O)P(=O)(O)O
inactive: activation [1] 3.78% and 4.27% | Potency [2] | Potency [3] | Potency [4]

O=[N+]([O-])c1cc(O)c(O)c([N+](=O)[O-])c1
inactive: activation [1] -0.323% | Potency [2] | Potency [5]
active: Potency [6] 10.1 µM

CNCC(O)c1ccc(O)cc1 (centres undefined)
inactive: activation [1] -9.6% and -1.8% and -6.7% | Potency [2] | Potency [3] | Potency [4] | viability [7] 116% | Potency [8] | Potency [9] | Potency [10] | Potency [11] | Potency [12] | Potency [13]

CCCn1c(=O)c2[nH]c(C3CCCC3)nc2n(CCCOC(=O)c2ccc(S(=O)(=O)F)cc2)c1=O
inactive: activation [1] 11.3% | Potency [2] | Potency [3] | Potency [4]

Nc1ccncc1
inactive: activation [1] -16.4% and 3.84% | Potency [2] | Potency [3] | Potency [4]

C[C@@H]1O[C@H](C[N+](C)(C)C)C[C@H]1O
inactive: activation [1] -7.38% | Potency [3]

O=C(O)CC[N+](=O)[O-]
inactive: activation [1] -18.9% | Potency [2] | Potency [3] | Potency [4]

CC(C)NP(=O)(NC(C)C)OP(=O)(NC(C)C)NC(C)C
inactive: activation [1] -39% | Potency [2] | Potency [3] | Potency [4]

C=CCN1C[C@@H](C)N([C@H](c2ccc(C(=O)N(CC)CC)cc2)c2cccc(OC)c2)C[C@@H]1C
inactive: activation [1] -25.3% | Potency [2] | Potency [3] | Potency [4]

Cc1nccc2c1[nH]c1ccccc12
inactive: activation [1] -18.9% | Potency [2] | Potency [3] | Potency [4]

COc1ccc2[nH]cc(CCN)c2c1
inactive: activation [1] -19.1% | Potency [2] | Potency [3] | Potency [4]

NC1CC1c1ccccc1 (centres undefined)
inactive: activation [1] -3.62% and 6.08% | Potency [2] | Potency [3] | Potency [4]

NCC1(CC(=O)O)CCCCC1
inactive: activation [1] -0.945% and -3.35% and 5.99% | Potency [2] | Potency [3] | Potency [4] | outcome [9]
